# From PubChem
# NOMO-1 viab = STK33 inhibitor candidate reducing NOMO-1 cell viability | NOMO-1 AML viability, CellTiter-Glo luminescence, 72 h | inhibition, % (test concentration not listed) | actives 7.5% (n = 37,000); in the data active means inhibition above about 80%; inconclusive means no clear call, values can overlap the other calls
# PD-1 reverse act = activators reversing PD-1 mediated T-cell inhibition; 29,000 tested, under 10 active; primary human CD4 T cells, PD-L1 beads, CellTiter-Glo 96 h; activation, % (concentration not given with the values); AID 2316; call rule not given here
# STK33 kin inh = human STK33 kinase inhibition. inhibition, % at 12.5 µM. Q9BYT3. ADP-Glo luminescence, MBP substrate. actives 0.44% (n = 27,000). AID 2322; in the data active means inhibition above about 20%; inconclusive means no clear call, values can overlap the other calls
# Target sequence (Q9BYT3 whole entry, looked up): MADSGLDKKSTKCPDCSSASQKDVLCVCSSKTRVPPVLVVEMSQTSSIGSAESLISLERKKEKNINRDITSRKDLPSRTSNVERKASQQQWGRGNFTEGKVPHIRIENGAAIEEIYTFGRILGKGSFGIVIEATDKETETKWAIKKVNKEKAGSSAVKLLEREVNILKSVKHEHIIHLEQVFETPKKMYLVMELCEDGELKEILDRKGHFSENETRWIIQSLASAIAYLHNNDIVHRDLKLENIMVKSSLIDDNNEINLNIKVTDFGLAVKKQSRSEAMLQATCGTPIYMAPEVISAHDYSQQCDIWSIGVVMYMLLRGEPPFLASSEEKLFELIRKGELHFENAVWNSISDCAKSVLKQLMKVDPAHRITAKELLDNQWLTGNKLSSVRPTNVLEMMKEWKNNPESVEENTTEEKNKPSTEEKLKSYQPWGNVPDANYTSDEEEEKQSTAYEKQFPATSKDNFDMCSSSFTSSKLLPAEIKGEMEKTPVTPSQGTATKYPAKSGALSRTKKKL
# Numbers stand for hits; n = inactive; u = inconclusive; x = no result shown; ! = a repeat was not active. Shown is part of a subset that was picked to be rich in hits.
SMILES,NOMO-1 viab,PD-1 reverse act,STK33 kin inh
COc1ccc(S(=O)(=O)N(C)C[C@H]2Oc3c(NC(=O)CCCCCC(=O)Nc4ccccc4N)cccc3C(=O)N([C@@H](C)CO)C[C@H]2C)cc1,n,n,x
COc1ccc(S(=O)(=O)N(C)C[C@H]2Oc3c(NC(=O)Nc4ccc(F)cc4)cccc3C(=O)N([C@@H](C)CO)C[C@H]2C)cc1,n,n,x
S=C(NCc1ccccc1Cl)NC12CC3CC(CC(C3)C1)C2,115,n,n
CN1CCN(CCCN2c3ccccc3Sc3ccc(C(F)(F)F)cc32)CC1,111.9!,x,n
C[C@H]1CN([C@@H](C)CO)C(=O)c2cccc(NC(=O)CCCCCC(=O)Nc3ccccc3N)c2O[C@H]1CN(C)S(=O)(=O)c1ccc(Cl)cc1,115,n,x
C[C@@H]1CN([C@H](C)CO)C(=O)Cc2cc(NS(=O)(=O)c3ccc(Cl)cc3)ccc2O[C@H]1CN(C)CC1CCCCC1,127,n,n
C[C@H](CO)N1C[C@H](C)[C@H](CN(C)S(=O)(=O)c2ccccc2)Oc2c(NC(=O)c3nc4ccccc4s3)cccc2C1=O,88,n,x
NC[C@@H]1O[C@H](C23CC4CC(CC(C4)C2)C3)Cc2c1ccc(O)c2O,107,x,n
COc1ccc(-c2cc(=O)[nH]c(SCc3nc4ccccc4c(=O)[nH]3)n2)cc1,n,n,n
Cc1noc(C)c1S(=O)(=O)Nc1cccc2c1O[C@H](CN(C)Cc1ccc(C(=O)Nc3ccccc3N)cc1)[C@H](C)CN([C@@H](C)CO)C2=O,137.2,n,x
C[C@H](CO)N1C[C@H](C)[C@H](CN(C)Cc2ccc(-c3ccccc3)cc2)Oc2c(NC(=O)C3CCOCC3)cccc2C1=O,n,n,x
COc1ccc2oc3ccccc3c(=O)c2c1,u,n,61
Cc1noc(C)c1S(=O)(=O)Nc1cccc2c1O[C@@H](CN(C)Cc1ccc(C(=O)Nc3ccccc3N)cc1)[C@@H](C)CN([C@H](C)CO)C2=O,82.5,n,x
Cc1ccc(S(=O)(=O)N(C)C[C@@H]2Oc3c(NC(=O)CCCCCC(=O)Nc4ccccc4N)cccc3C(=O)N([C@H](C)CO)C[C@@H]2C)cc1,111,n,x
COc1ccccc1OCC(=O)Nc1ccc(-c2nc3ccc(C)cc3[nH]2)cc1,110,n,n
CCC(=O)c1ccc2cc(OC)ccc2c1,n,n,x
C[C@H]1CN([C@@H](C)CO)C(=O)Cc2cc(NC(=O)Nc3ccc(C(F)(F)F)cc3)ccc2O[C@H]1CN(C)S(=O)(=O)c1ccc(F)cc1,115,n,n
COc1ccc(CN(C)C[C@H]2Oc3ccc(NS(=O)(=O)c4ccccc4)cc3C(=O)N([C@H](C)CO)C[C@@H]2C)cc1,n,n,x
COc1ccc(C)cc1N(CC(=O)Nc1ccc(Br)cc1F)S(C)(=O)=O,n,n,n
CN1CCc2cc3c(cc2C2OC(O)c4c(ccc5c4OCO5)C21)OCO3 (stereo not given),n,n,n
C[C@@H]1CN([C@@H](C)CO)C(=O)c2cc(NC(=O)Nc3ccccc3)ccc2O[C@@H]1CN(C)S(=O)(=O)c1cccs1,n,n,n
CCOC(=O)CSc1sc(C(=O)OCC)c2c1S(=O)(=O)N(C)c1ccccc1-2,120,n,x
Cc1ccc(S(=O)(=O)Nc2ccc3c(c2)CC(=O)N([C@H](C)CO)C[C@@H](C)[C@@H](CN(C)Cc2ccc4c(c2)OCO4)O3)cc1,n,n,x
C[C@H]1CN([C@@H](C)CO)C(=O)c2cccc(NC(=O)C3CCCCC3)c2O[C@@H]1CN(C)S(=O)(=O)c1ccc(F)cc1,n,x,x
CN1C(=O)c2ccccc2NC(=O)[C@]12O[C@@H]2c1cccc(O)c1,n,n,n
SMILES,NOMO-1 viab,PD-1 reverse act,STK33 kin inh
C[C@H]1CN([C@@H](C)CO)C(=O)CCCn2nncc2CO[C@H]1CN(C)Cc1cccc2c1OCCCO2,x,x,n
COc1ccc(C)cc1CN1CCC(CNC(=O)Nc2cc(Cl)ccc2C)CC1,122,n,n
O=C(O)c1cc(C23CC4CC(CC(C4)C2)C3)nc2ccc(Br)cc12,n,n,x
CCC1c2[nH]c3ccccc3c2CCN1C(=O)c1ccc(Cl)cc1 (stereo not given),84,n,x
CC(=O)Nc1ccc(S(=O)(=O)Nc2cccc(-c3cn4ccc(C)cc4n3)c2)cc1,n,n,n
C[C@H]1CN([C@@H](C)CO)C(=O)Cc2cc(NC(=O)Cc3cn(C)c4ccccc34)ccc2O[C@H]1CN(C)Cc1ccc(Oc2ccccc2)cc1,u,n,n
NS(=O)(=O)c1ccc(N=CC2=C(O)c3ccccc3C2=O)cc1,n,n,x
COc1ccc(NC(=O)CSC2CC(=O)N(c3cc(Cl)cc(Cl)c3)C2=O)cc1 (stereo not given),n,n,n
Cc1ccc(S(=O)(=O)N(C)C[C@@H]2OCCCC[C@@H](C)Oc3ccc(NC(=O)Nc4ccc5c(c4)OCO5)cc3C(=O)N([C@H](C)CO)C[C@@H]2C)cc1,n,n,n
COc1cc(O)c2c(=O)cc(-c3ccc(O)cc3)oc2c1,n,x,n
CCOC(=O)N1N=C(C)CC1(O)c1cccnc1 (stereo not given),n,n,n
O=c1cc(-c2ccccc2)oc2cccc(O)c12,n,n,n
C[C@H](CO)N1C[C@H](C)[C@H](CN(C)S(=O)(=O)c2cccs2)Oc2c(NC(=O)c3nc4ccccc4s3)cccc2C1=O,n,n,x
COC(=O)c1c(-c2ccccc2)csc1NC(=O)c1cc(-c2cccnc2)nc2ccccc12,104,x,n
Cc1cc(C)c2c(n1)sc1c(Sc3nnc(-c4ccncc4)o3)ncnc12,n,n,x
C[C@@H]1CN([C@@H](C)CO)C(=O)c2cccc(NS(C)(=O)=O)c2O[C@H]1CN(C)C(=O)NC1CCCCC1,n,n,x
O=[N+]([O-])c1cc(C(F)(F)F)ccc1Sc1nnc(CCCO)n1-c1ccccc1,n,n,n
Cc1cc(C(=O)Nc2cccc3c2O[C@H](CN(C)C(=O)NC(C)C)[C@H](C)CN([C@@H](C)CO)C3=O)n(C)n1,n,n,x
Cc1cc(O)cc2oc3cc(O)cc(O)c3c(=O)c12,x,x,n
C=C1CC/C=C(/COC(C)=O)C(=O)C[C@@H]2[C@@H]1CC2(C)C,x,x,n
COc1ccc(NC(=O)CSc2ncnc3c2sc2nc(N4CCOCC4)c4c(c23)CC(C)(C)OC4)cc1,99,n,n
C[C@@H]1CN([C@H](C)CO)C(=O)c2cc(NC(=O)CCC(F)(F)F)ccc2O[C@H]1CN(C)C(=O)Nc1ccc2c(c1)OCO2,n,n,x
Nc1ncnc2c1ncn2C1OC(CO)[C@H](O)[C@@H]1S (stereo not given in full),n,n,n
COc1ccc(S(=O)(=O)N(C)C[C@@H]2Oc3c(NS(=O)(=O)c4c(C)noc4C)cccc3C(=O)N([C@@H](C)CO)C[C@@H]2C)cc1,n,n,x
CCn1c2ccccc2c2cc(NS(=O)(=O)c3ccccc3)ccc21,136,n,x
C[C@@H]1CN([C@@H](C)CO)C(=O)c2cccc(NC(=O)C3CCCCC3)c2O[C@H]1CN(C)Cc1ccc(-c2ccccc2)cc1,81,n,x
C[C@@H]1CN([C@H](C)CO)C(=O)Cc2cc(NC(=O)Nc3ccccc3)ccc2O[C@H]1CN(C)Cc1ccncc1,n,n,n
C[C@@H]1CN([C@H](C)CO)C(=O)c2cccc(NS(=O)(=O)c3ccc(F)cc3)c2O[C@H]1CN(C)C(=O)NC1CCCCC1,n,n,x
